GPR151 ag: activators of human GPR151. Q8TDV0. PathHunter beta-arrestin GPR151 cells, luminescence. activation, % at 11.2 µM. 650,000 tested, 1% active. AID 1508602; in the data active means activation above about 4.9%
TEAD-YAP block: TEAD-YAP interaction inhibition | HEK-TIYL cells, TEAD-Gal4/YAP UAS-luciferase luminescence | inhibition, % at 9.12 µM | 640,000 tested, 1.4% active; in the data active means inhibition above about 32%
MITF inh: inhibitors of human MITF. AlphaScreen MITF homodimerization, bead proximity signal. inhibition, % at 2.6 µM. 650,000 tested, 0.91% active; in the data active means inhibition above about 50%
FBW7 activator: activators of human E3 ligase FBW7; Q969H0; AlphaScreen FBW7–phospho-cyclin E peptide binding, activator screen; normalized activity (activation), % at 26.1 µM; 650,000 tested, 0.13% active; AID 1259310; in the data active means normalized activity above about 1.9%;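 further: purified mutant Fbw7 with reduced substrate affinity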
Target sequence (Q969H0 whole entry, looked up): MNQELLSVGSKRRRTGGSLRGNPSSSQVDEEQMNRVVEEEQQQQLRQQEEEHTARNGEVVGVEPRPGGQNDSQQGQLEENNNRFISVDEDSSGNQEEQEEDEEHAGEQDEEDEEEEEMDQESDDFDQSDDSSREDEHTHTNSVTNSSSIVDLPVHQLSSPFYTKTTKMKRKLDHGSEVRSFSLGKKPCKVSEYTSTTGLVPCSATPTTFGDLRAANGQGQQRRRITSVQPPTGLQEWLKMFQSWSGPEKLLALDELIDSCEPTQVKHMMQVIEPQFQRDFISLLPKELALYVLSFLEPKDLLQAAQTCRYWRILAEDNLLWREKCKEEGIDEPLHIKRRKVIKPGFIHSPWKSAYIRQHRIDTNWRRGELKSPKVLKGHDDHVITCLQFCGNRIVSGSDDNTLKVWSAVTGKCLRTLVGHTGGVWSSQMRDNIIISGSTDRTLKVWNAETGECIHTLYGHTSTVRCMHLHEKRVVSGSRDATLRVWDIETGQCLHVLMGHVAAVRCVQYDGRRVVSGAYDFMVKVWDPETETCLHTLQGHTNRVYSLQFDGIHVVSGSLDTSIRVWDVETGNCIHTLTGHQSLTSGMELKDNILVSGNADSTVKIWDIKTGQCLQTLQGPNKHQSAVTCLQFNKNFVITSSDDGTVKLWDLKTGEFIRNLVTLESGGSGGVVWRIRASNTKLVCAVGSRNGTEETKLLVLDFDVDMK
Each line names hits and unclear results; the compound was inactive in the other large screens; ! = a repeat was not active. Rows were chosen to be rich in hits. Some 3.5% of all compounds tested hit in one or more screens of this group.

CC(C)c1ccc2oc(-c3ccc(Cl)c(N)c3)nc2c1	TEAD-YAP block 83
CC(C)[C@@H](CO)Nc1ccc2ncc(-c3ccsc3)n2n1	TEAD-YAP block 32
O=S(=O)(Cc1cccc(C(F)(F)F)c1)NCc1csc(-c2cccs2)n1	none
COc1ccc(Nc2cc(N3CCCC3)c3noc4c3c2C(=O)c2ccccc2-4)cc1	none
Cc1cc(Br)ccc1S(=O)(=O)N1CCOCC1	none
COc1cc(/C=N/NC(=O)c2cc3ccccc3cc2O)c([N+](=O)[O-])cc1OC	none
COC(=O)c1sccc1NC(=O)c1csc(C)c1-c1ccccc1	TEAD-YAP block 32.6
CN1CCN(c2ccc(-c3nc(NCCOc4ccccc4)c4ncn(-c5ccsc5)c4n3)cc2)CC1	none
CC(=O)Nc1cccc(Oc2ccc3c(c2)C(=O)N(c2cccc(Cl)c2)C3=O)c1	TEAD-YAP block 80
CCOC(=O)c1sc(NC(=O)c2ccccc2)c(C#N)c1C	none
CC(Sc1nncs1)C(=O)NC1CCCc2ccccc21 (stereo not given)	none
COc1ccc2oc(=O)c(C(=O)Nc3ccc(C)cc3Br)cc2c1	none
Cc1cc(-c2ccc(NC(=O)[C@H]3COc4ccccc4O3)cc2)ccn1	TEAD-YAP block 75
Cc1ccc(C(=O)N/C(=C/c2cccc([N+](=O)[O-])c2)C(=O)NCc2ccco2)cc1	none
COc1ccc(-c2cc3nc(C)cc(N)n3n2)cc1	TEAD-YAP block 74
COc1ccc(-c2nc3ncnc(Nc4cc(OC)c(OC)c(OC)c4)c3[nH]2)cn1	TEAD-YAP block 46
COc1cc(N2CCOCC2)ccc1Nc1cc(Nc2ccccc2NC(C)=O)c(C(F)(F)F)cn1	TEAD-YAP block 46
COc1ccc(CNc2cc(C)nc(Nc3ccc(N4CCOCC4)cc3)n2)cc1	TEAD-YAP block 37
O=S(=O)(c1ccc(-c2ccco2)cc1)C1CCN(c2ncnc3nc[nH]c23)CC1	none
Oc1ccc(/C=N/Nc2ccc(Cl)nn2)c(O)c1	MITF inh 55
COC(=O)C1(C(F)(F)F)N=C2C=CC=CN2C(c2ccc(F)cc2)=N1 (stereo not given)	none
O=C(NC1CCCC1)c1cc(-c2ccc(O)cc2)on1	TEAD-YAP block 40
COc1ccccc1-c1ncnn1-c1sc2c(c1C#N)CCCCCC2	none
CCOC(=O)CCCCNCc1ccccc1F	none
c1ccc2ncc(-c3ccc4c(c3)COC3(CCNCC3)O4)cc2c1	TEAD-YAP block 64
COc1ccccc1/C=C/CN1CCNC(=O)C1CC(=O)NC1CCC1 (stereo not given)	none
CC(=O)Nc1nc(-c2ccc(C)cc2C)cs1	none
O=C(Cc1ccccc1[N+](=O)[O-])Nc1ccc2c(c1)OCO2	none
COc1ccc(-c2nc(CSCC(=O)O)c(C)o2)cc1	TEAD-YAP block 82
Cc1ccc(C(=O)Nc2cccc(OC(=O)c3cccc(S(=O)(=O)N4CCC(C)CC4)c3)c2)cc1	TEAD-YAP block 68
Cc1noc(C)c1COC(=O)/C=C/c1ccco1	none
O=C(Nc1ccc(Br)cn1)c1cccc2ccccc12	TEAD-YAP block 32
COCc1ccc(-c2ccc(OC3CCN(c4nccc(OC)n4)CC3)cc2)cc1	none
O=C(Nc1ccc(C23CC4CC(CC(c5ccccc5)(C4)C2)C3)cc1)c1cc([N+](=O)[O-])ccc1Cl	TEAD-YAP block 58.6
C(=N\n1cnnc1)/c1ccc(OCc2cccc3ccccc23)cc1	none
COc1cc(Cl)c(C)cc1NC(=O)c1ccccc1NC(=O)CSc1nnnn1C	none
CCOc1ccc(C2Oc3c(cccc3OC)C=C2[N+](=O)[O-])cc1OC (stereo not given)	none
CCN(C(=O)c1coc(=O)c2ccccc12)c1cccc(Cl)c1	TEAD-YAP block 39.4
N=C1/C(=C\c2ccc(SCc3ccco3)o2)C(=O)N=C2SC(N3CCOCC3)=NN12	MITF inh 62
CCOC(=O)c1c(C)c(C(=O)Nc2ccc(OC)cc2)c(C)n1CC	TEAD-YAP block 47
Cc1ccc2c(CSc3n[nH]c(N)n3)cc(=O)oc2c1	none
COc1ccc(NC(=O)c2ccc(SC(C)C)cc2)cc1	none
COC(=O)c1ccc(NC(=O)c2cccc(Cl)c2Cl)cc1	none
O=C1CCCN1c1ccc(S(=O)(=O)Nc2ccc(F)c(Cl)c2)cc1	TEAD-YAP block 46
Brc1ccc(C2Nc3c(I)cccc3C3C=CCC32)cc1 (stereo not given)	none
CC(=O)Nc1ccc(NC(C)=O)c2c1C(=O)c1c(NC(C)=O)ccc(NC(C)=O)c1C2=O	MITF inh 82
COc1cc(SC)ccc1C(=O)N1CCN(Cc2ccc3c(c2)OCO3)CC1	TEAD-YAP block 31.9
COc1ccc2occ(C(=O)c3oc4ccccc4c3N)c2c1	TEAD-YAP block 32
Cc1ccc(C(=O)Nc2ccc(S(=O)(=O)NCc3ccccc3)cc2)cc1	TEAD-YAP block 32.1
Cc1ncc(CO)c(/C=N/NC(=O)c2ccc(Cl)c(Cl)c2)c1O	none
O=C(CCS(=O)(=O)c1ccc(Br)s1)NC1CCCc2ccccc21 (stereo not given)	none
O=C(c1ccc(-n2cccc2)cc1)N1CCC(c2nnc(-c3ccco3)o2)CC1	FBW7 activator 2.2
c1ccc(Nc2nc(Nc3cccnc3)nc3nc[nH]c23)cc1	TEAD-YAP block 58
NC(=O)N(C(=S)N1CCCCC1)c1ccccc1	none
CC1=C(C#N)C(=O)N(C)C(=O)/C1=C/c1ccc(-c2ccccc2C(=O)O)o1	none
CSC1=NSC2=NC(=O)/C(=C\c3ccc([N+](=O)[O-])o3)C(=N)N12	MITF inh 85
O=C1CC(c2ccc3c(c2)OCO3)Sc2nc3ccccc3n21 (stereo not given)	TEAD-YAP block 76
CCCCCCNC(=O)c1cnn2c(C)c(Cc3ccccc3Cl)c(C)nc12	none
OCCNc1nc(Nc2ccc3ncccc3c2)nc2c1ncn2-c1ccsc1	TEAD-YAP block 34.6
Cc1cc(C(=O)CSc2nnc3ccccn23)c(C)n1Cc1ccccc1	TEAD-YAP block 64
O=C(Nc1ccc(Nc2cc(-n3ccnc3)ncn2)cc1)c1ccc(F)cc1F	none
Cc1cccc(-n2ncc3c(N(C)C4CCCCC4)ncnc32)c1	TEAD-YAP block 97
Nc1cccc(-c2ncc(C(=O)NCc3ccccc3)s2)c1	none
CCOc1cc(C(=O)OC2CCOC2=O)cc(OCC)c1OCC (stereo not given)	none
Cc1cc(=O)oc2cc(NC(=O)Cn3ncc4c3-c3ccccc3OC4)ccc12	TEAD-YAP block 48.7
Cc1cccc(C(=O)N/C(=C\c2ccc([N+](=O)[O-])cc2)C(=O)Nc2cccc(F)c2)c1	none
CN(C)CCCNc1ncnc2sc3c(c12)CCCC3	none
O=C(N/N=C/c1ccc(O)cc1O)c1ccc(CN2C(=O)c3cccc4cccc2c34)cc1	TEAD-YAP block 33
CC[C@H](C)[C@@H]1NC(=O)[C@H]2CN(C(=O)c3ccc(-c4ccccc4)cc3)CCN2C1=O	none
